The source of these data is the supplement of paper PMC9262897, “Low-cost anti-mycobacterial drug discovery using engineered E. coli” (Nature Communications, 2022).

Holding throughout (test): growth (OD600 after 10 h); higher = more growth (less inhibition)
In assay [1] the test system is E. coli TESEC Alr+ wild-type control. The conditions noted are these: compound 0.1 mM; raw OD600 reference: median of DMSO wells 0.241, cell-free background 0.041. Here is the method:
(§1)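 TESEC Mtb Alr E. coli, or the Alr+ wild-type control, in 384-well plates with Prestwick library compounds at 0.1 mM and 1% DMSO, across arabinose induction levels of 1E3 to 1E7 nM. Growth is read as OD600 after 10 h at 37 °C in triplicate biological replicates.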

In assay [2] the test system is E. coli TESEC Mtb Alr. The conditions noted are these: compound 0.1 mM. How it is done: as §1
Assay [3] relates to E. coli TESEC Mtb Asd. The conditions noted are these: compound 0.1 mM. Here is the method: (§2)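 TESEC E. coli strains in which the native enzyme is deleted and replaced by arabinose-inducible Mtb Asd, DapB, CysH or TrpD, each grown in its selective medium. Strains were screened against the Prestwick library at 0.1 mM and 1% DMSO in 384-well format at low and high arabinose induction. Growth is read as OD600 after 10 h in triplicate.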

The test system of assay [4] is E. coli TESEC Mtb DapB. To be noted: compound 0.1 mM. How it is done: as §2
Assay [5] relates to E. coli TESEC Alr+ wild-type control. To be noted: compound 0.1 mM; raw OD600 reference: median of DMSO wells 0.49, cell-free background 0.052. Here is the method:
(§3)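 TESEC Mtb Alr E. coli (ΔaraC ΔtolC ΔentC Δalr ΔdadX, arabinose-inducible Mtb Alr) or the Alr+ wild-type control strain, grown in defined M9-fructose medium without D-alanine in 96-well plates with Prestwick library compounds at 0.1 mM and 1% DMSO. Low Alr induction is 0.1 µM arabinose and high induction is 10 mM arabinose.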

Assay [6] has as its system E. coli TESEC Mtb Alr. The conditions noted are these: compound 0.1 mM. How it is done: as §3
This is another data set of the same source.

The mark [7] stands for this setting: arabinose 1000 nM, raw OD600 reference: median of DMSO wells 0.294, cell-free background 0.041.
The mark [8] stands for this setting: arabinose 10000 nM, raw OD600 reference: median of DMSO wells 0.264, cell-free background 0.041.
[9] abbreviates: arabinose 100000 nM, raw OD600 reference: median of DMSO wells 0.201, cell-free background 0.041.
The mark [10] stands for this setting: arabinose 1000000 nM, raw OD600 reference: median of DMSO wells 0.193, cell-free background 0.041.
The mark [11] stands for this setting: arabinose 10000000 nM, raw OD600 reference: median of DMSO wells 0.146, cell-free background 0.041.
The mark [12] stands for this setting: arabinose induction (level): High, raw OD600 reference: median of DMSO wells 0.331, cell-free background 0.041.
The mark [13] stands for this setting: arabinose induction (level): Low, raw OD600 reference: median of DMSO wells 0.417, cell-free background 0.041.
[14] abbreviates: arabinose induction (level): High, raw OD600 reference: median of DMSO wells […], cell-free background 0.041.
Setting [15] is: arabinose induction (level): Low, raw OD600 reference: median of DMSO wells 0.227, cell-free background 0.041.
The mark [16] stands for this setting: arabinose 100 nM, raw OD600 reference: median of DMSO wells 0.413, cell-free background 0.052.
Setting [17] is: arabinose 10000000 nM, raw OD600 reference: median of DMSO wells […], cell-free background 0.052.

The structures appear in SMILES notation. Counter-ions that a name gives are not always drawn. ± gives the standard deviation of the averaged measurements.

`CCN(CC)CCNC(=O)c1cc(Br)c(N)cc1OC` [Bromopride]: the growth is 0.243 ± 0.025 in assay [1]; 0.312 ± 0.011 in assay [2] (setting [7]); 0.256 ± 0.0069 in assay [2] (setting [8]); 0.196 ± 0.0058 in assay [2] (setting [9]); 0.181 ± 0.006 in assay [2] (setting [10]); 0.1557 ± 0.00098 in assay [2] (setting [11]). For the same molecule, the growth in assay [3] (setting [12]) stood at 0.467 ± 0.025; in assay [3] (setting [13]), 0.4797 ± 0.0047; in assay [4] (setting [14]) it was 0.196 ± 0.014; in assay [4] (setting [15]), 0.256 ± 0.033; in assay [5], 0.428 ± 0.011; in assay [6] (setting [16]), 0.4074 ± 0.0017. The same molecule had a growth in assay [6] (setting [17]) of 0.316 ± 0.022.

As for `Nc1ccc(S(=O)(=O)Nc2cnc3ccccc3n2)cc1` [Sulfaquinoxaline sodium salt], the growth in assay [1] worked out at 0.221 ± 0.0039; in assay [2] (setting [7]), 0.266 ± 0.02; in assay [2] (setting [8]) it was 0.171 ± 0.004; in assay [2] (setting [9]), 0.21 ± 0.0087; in assay [2] (setting [10]) it was 0.1074 ± 0.00085; in assay [2] (setting [11]) it was 0.137 ± 0.0051. Further, the growth is 0.289 ± 0.073 in assay [3] (setting [12]); 0.396 ± 0.028 in assay [3] (setting [13]); 0.181 ± 0.012 in assay [4] (setting [14]); 0.204 ± 0.022 in assay [4] (setting [15]); 0.47 ± 0.082 in assay [5]; 0.419 ± 0.0091 in assay [6] (setting [16]). The growth in assay [6] (setting [17]) came to 0.297 ± 0.0077.

Turning to `CC(CNC1CCCCC1)OC(=O)c1ccccc1` (stereo not drawn) [Hexylcaine hydrochloride], the growth was 0.242 ± 0.016 in assay [1]; 0.303 ± 0.0092 in assay [2] (setting [7]); 0.273 ± 0.0072 in assay [2] (setting [8]); 0.191 ± 0.0085 in assay [2] (setting [9]); 0.173 ± 0.0098 in assay [2] (setting [10]); 0.1577 ± 0.0015 in assay [2] (setting [11]). The growth in assay [3] (setting [12]) amounted to 0.452 ± 0.026; in assay [3] (setting [13]), 0.489 ± 0.039; in assay [4] (setting [14]), 0.2 ± 0.027; in assay [4] (setting [15]), 0.233 ± 0.024; in assay [5], 0.552 ± 0.022; in assay [6] (setting [16]) it was 0.409 ± 0.016. The growth in assay [6] (setting [17]) came to 0.309 ± 0.0087.

In the case of `CCc1ccc(CCOc2ccc(CC3SC(=O)NC3=O)cc2)nc1` (stereo not drawn) [Pioglitazone], the growth in assay [1] stood at 0.225 ± 0.0024; in assay [2] (setting [7]) it was 0.268 ± 0.012; in assay [2] (setting [8]), 0.267 ± 0.0054; in assay [2] (setting [9]), 0.176 ± 0.0064; in assay [2] (setting [10]), 0.164 ± 0.002; in assay [2] (setting [11]), 0.15 ± 0.0092. Moreover, the growth in assay [3] (setting [12]) is 0.292 ± 0.045; in assay [3] (setting [13]), 0.334 ± 0.04; in assay [4] (setting [14]), 0.191 ± 0.0045; in assay [4] (setting [15]) it was 0.191 ± 0.011; in assay [5], 0.577 ± 0.076; in assay [6] (setting [16]), 0.426 ± 0.018. This molecule registered a growth in assay [6] (setting [17]) of 0.358 ± 0.023.

Turning to `CC(CCc1ccc(O)cc1)NCCc1ccc(O)c(O)c1` (stereo not drawn) [Dobutamine hydrochloride], the growth in assay [1] came out at 0.116 ± 0.0039; in assay [2] (setting [7]), 0.227 ± 0.021; in assay [2] (setting [8]), 0.174 ± 0.0051; in assay [2] (setting [9]), 0.198 ± 0.0044; in assay [2] (setting [10]), 0.116 ± 0.0039; in assay [2] (setting [11]) it was 0.115 ± 0.0067. Moreover, the growth was 0.176 ± 0.006 in assay [3] (setting [12]); 0.165 ± 0.029 in assay [3] (setting [13]); 0.19 ± 0.02 in assay [4] (setting [14]); 0.167 ± 0.02 in assay [4] (setting [15]); 0.539 ± 0.008 in assay [5]; 0.409 ± 0.0099 in assay [6] (setting [16]). Further, the growth in assay [6] (setting [17]) came to 0.343 ± 0.018.

Consider `CC1(C)NC(=O)N(c2ccc([N+](=O)[O-])c(C(F)(F)F)c2)C1=O` [Nilutamide], for which the growth came out at 0.216 ± 0.017 in assay [1]; 0.273 ± 0.0069 in assay [2] (setting [7]); 0.256 ± 0.003 in assay [2] (setting [8]); 0.189 ± 0.012 in assay [2] (setting [9]); 0.153 ± 0.0033 in assay [2] (setting [10]); 0.142 ± 0.0062 in assay [2] (setting [11]). Also, the growth in assay [3] (setting [12]) amounted to 0.281 ± 0.1; in assay [3] (setting [13]), 0.399 ± 0.042; in assay [4] (setting [14]) it was 0.194 ± 0.012; in assay [4] (setting [15]), 0.252 ± 0.0066; in assay [5] it was 0.552 ± 0.064; in assay [6] (setting [16]) it was 0.396 ± 0.013. In assay [6] (setting [17]), the growth came to 0.295 ± 0.017.
